Reference: PubChem BioAssay (Tox21)
Results filed as inconclusive are left out. Entries that show only a call come without a potency. The source made the active and inactive calls. Unless noted, calls come from the whole dose curve; as a rule, active = well fitted curve in the direction sought with a large enough effect in the repeat runs; inconclusive = weak or mixed curves; inactive = no such curve, though single readings can be large; an effect the other way counts as inactive or inconclusive.

Tests used:
[1] = qHTS assay to identify small molecule antagonists of the estrogen receptor alpha (ER-alpha) signaling pathway using the BG1 cell line in the presence of 0.1 nM 17-beta-estradiol - cell viability counter screen (AID 1259241); note: nearly all actives have a fitted effect of over 40% in size
How it was run: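 VM7Luc4E2 cells (endogenous ER-alpha, 4×ERE-luciferase), hormone-starved 5 days in charcoal-stripped FBS, were treated with compounds plus 0.1 nM 17beta-estradiol for 22 hr at 37C; viability read in same wells as CellTiter-Fluor live-cell protease fluorescence.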

[2] = qHTS assay to identify small molecule antagonists of the androgen receptor (AR) signaling pathway using the MDA cell line in the presence of 0.5 nM R1881 - cell viability counter screen (AID 1259242); note: nearly all actives have a fitted effect of over 45% in size
How it was run: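 Cells seeded at 3,000/well and allowed 5 hr at 37C, 0% CO2 before compound transfer and R1881 (0.5 nM final) addition; 16 hr later, live-cell protease fluorescence indicated cytotoxicity.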

[3] = target: Estrogen receptor (Homo sapiens) (UniProt P03372); experiment: qHTS assay to identify small molecule antagonists of the estrogen receptor alpha (ER-alpha) signaling pathway using the BG1 cell line in the presence of 0.1 nM 17-beta-estradiol (AID 1259244); note: nearly all actives have a fitted effect of over 50% in size; note: potency is the fitted concentration of half-maximal effect
Chain of Estrogen receptor (Homo sapiens) (P03372 whole entry, looked up): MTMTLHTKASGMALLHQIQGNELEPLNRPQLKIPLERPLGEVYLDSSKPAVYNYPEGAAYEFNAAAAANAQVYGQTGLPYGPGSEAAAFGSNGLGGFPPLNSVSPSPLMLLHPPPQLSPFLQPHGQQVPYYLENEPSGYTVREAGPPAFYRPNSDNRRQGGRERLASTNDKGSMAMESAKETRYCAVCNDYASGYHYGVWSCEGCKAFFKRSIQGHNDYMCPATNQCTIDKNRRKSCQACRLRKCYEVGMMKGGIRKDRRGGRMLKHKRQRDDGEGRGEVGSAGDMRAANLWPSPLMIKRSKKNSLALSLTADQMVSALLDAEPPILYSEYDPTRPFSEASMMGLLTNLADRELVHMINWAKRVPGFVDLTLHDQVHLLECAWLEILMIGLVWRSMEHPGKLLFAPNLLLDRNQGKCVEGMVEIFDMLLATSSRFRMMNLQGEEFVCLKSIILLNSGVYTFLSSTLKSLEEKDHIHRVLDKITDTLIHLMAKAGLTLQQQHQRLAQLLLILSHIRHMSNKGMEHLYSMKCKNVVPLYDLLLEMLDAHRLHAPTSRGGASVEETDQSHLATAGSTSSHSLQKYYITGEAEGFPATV
How it was run: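 Luciferase signal from VM7Luc4E2 ERE-reporter cells, co-dosed with test compound and 0.1 nM final 17beta-estradiol for 22 h, read with ONE-Glo.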

[4] = qHTS assay to identify small molecule HDAC inhibitors (AID 1259364);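 note: wild-type HCT-116 cells with endogenous class I/II HDAC activity; top concentration of the series differs between compounds; nearly all actives have a fitted effect of over 45% in size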
How it was run: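 HCT-116 wt cells, 1,500/well, overnight attach. Compounds (DMSO) 2 h, 37 °C. HDAC-Glo I/II, 30 min RT. Luminescence.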

[5] = qHTS assay to identify small molecule HDAC inhibitors - cell viability counter screen (AID 1259365); note: series mostly up to about 92 µM; nearly all actives have a fitted effect of over 50% in size
How it was run: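 Wild-type HCT-116 cells were seeded at 1,500 per well, incubated overnight at 37 C, then exposed to compounds in DMSO for 2hr. Viability was read by CellTiter-Glo luminescence after 30min at room temperature.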

[6] = qHTS assay to identify small molecule agonists of the sonic hedgehog signaling (Shh) pathway - cell viability counter screen (AID 1259366); note: nearly all actives have a fitted effect of over 50% in size
How it was run: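 NIH/3T3-derived 3T3 Gli1-Luc cells (stable Gli1-responsive firefly luciferase reporter) were seeded, rested 4 hr at 37 C/5% CO2, then exposed to compounds in DMSO for 24 hr; viability was read by CellTiter-Fluor fluorescence in the same wells.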

[7] = qHTS assay to identify small molecule antagonists of the sonic hedgehog signaling (Shh) pathway - cell viability counter screen (AID 1259367); note: nearly all actives have a fitted effect of over 55% in size; note: potency is the fitted concentration of half-maximal effect
How it was run: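 Fluorescence read-out (CellTiter-Fluor, 1 hr at 37C) taken after 23 hr compound treatment of 3T3 Gli1-Luc cells stimulated with conditioned medium. Cells were seeded at 2,000 per well and pre-incubated 4 hr.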

[8] = qHTS assay to identify small molecule antagonists of the sonic hedgehog signaling (Shh) pathway (AID 1259369; calls by dose curve; note: nearly all actives have a fitted effect of over 45% in size; note: potency is the fitted concentration of half-maximal effect)
How it was run: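 Read-out is luminescence from a firefly luciferase gene controlled by the Gli1 response element, in 3T3Gli1-Luc cells pre-incubated 4hr then exposed to compounds and conditioned medium for 24hr.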

[9] = target: Estrogen receptor beta (Homo sapiens) (UniProt Q92731); experiment: qHTS assay to identify small molecule agonists of the estrogen receptor beta (ER-beta) signaling pathway (AID 1259377; active = well fitted activation curve with a large enough effect in the signal ratio in the repeat runs, not every such curve was filed as active; the % refers to the signal ratio)
Chain of Estrogen receptor beta (Homo sapiens) (Q92731 whole entry, looked up): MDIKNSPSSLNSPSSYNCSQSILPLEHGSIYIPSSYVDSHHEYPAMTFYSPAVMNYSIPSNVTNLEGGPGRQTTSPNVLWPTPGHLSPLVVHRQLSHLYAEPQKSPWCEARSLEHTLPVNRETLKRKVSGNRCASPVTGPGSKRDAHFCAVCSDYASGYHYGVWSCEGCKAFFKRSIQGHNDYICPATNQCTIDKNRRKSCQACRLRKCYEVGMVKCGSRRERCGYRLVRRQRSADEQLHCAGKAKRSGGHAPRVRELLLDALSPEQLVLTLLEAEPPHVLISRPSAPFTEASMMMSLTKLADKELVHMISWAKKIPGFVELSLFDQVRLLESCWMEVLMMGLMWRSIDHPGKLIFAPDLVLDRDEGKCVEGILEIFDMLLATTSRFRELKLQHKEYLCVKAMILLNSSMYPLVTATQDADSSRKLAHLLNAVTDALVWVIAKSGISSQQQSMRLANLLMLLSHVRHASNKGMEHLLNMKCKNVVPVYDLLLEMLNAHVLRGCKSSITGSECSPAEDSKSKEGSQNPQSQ
How it was run: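 ER-beta-UAS-bla HEK293T (GripTite) cells carrying a UAS-driven beta-lactamase reporter, in medium with 2% charcoal-stripped FBS, were exposed to compounds for 16 hr at 37C; LiveBLAzer B/G FRET substrate was then added and fluorescence read after 2 hours at room temperature.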

[10] = qHTS assay to identify small molecule agonists of the androgen receptor (AR) signaling pathway in the presence of an antagonist - cell viability counter screen (AID 1259379);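 note: MDA-kb2 human breast cancer cells carrying an MMTV luciferase reporter; series mostly up to about 92 µM; nearly all actives have a fitted effect of over 25% in size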
How it was run: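 Each compound was tested at 15 concentrations on MDA-kb2 cells in the presence of 3.0uM nilutamide. Viability was measured by CellTiter-Fluor fluorescence after a 16 hr incubation at 37C in a CO2-free atmosphere.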

[11] = qHTS assay to identify small molecule agonists of the estrogen receptor beta (ER-beta) signaling pathway - cell viability counter screen (AID 1259380); note: nearly all actives have a fitted effect of over 30% in size; note: potency is the fitted concentration of half-maximal effect
How it was run: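 Compounds dissolved in DMSO were pin-transferred onto ER-beta-UAS-bla HEK293T cells that had settled 6 hr, and exposure ran 16 hr at 37C. Following the reporter read, CellTiter-Glo luminescence after 30 min at room temperature indicated cytotoxicity.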

[12] = target: Estrogen receptor (Homo sapiens) (UniProt P03372); experiment: qHTS assay to identify small molecule agonists of the estrogen receptor alpha (ER-alpha) signaling pathway in the presence of an antagonist (AID 1259383; calls by dose curve; note: top concentration of the series differs between compounds; nearly all actives have a fitted effect of over 15% in size)
How it was run: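 Luminescent ERE-luciferase reporter, VM7Luc4E2 cells (endogenous ER-alpha); 10.0nM ICI-182,780 final; 15-point compound titration; 22hr at 37C; ONE-Glo, 30min RT.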

[13] = qHTS assay to identify small molecule agonists or antagonists of the thyroid stimulating hormone receptor (TSHR) signaling pathway - wild type cell line counter screen (AID 1259384; calls by dose curve)
How it was run: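 Wild-type Hek293 cells, 800/well, 18 h at 37C, then compound with Ro20-1724 for 30 min RT. cAMP by HTRF (cAMP-d2/anti-cAMP cryptate), 1 h RT, fluorescence read. 15 concentrations, triplicates.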

[14] = target: Thyrotropin receptor (Homo sapiens) (UniProt P16473); experiment: qHTS assay to identify small molecule antagonists of the thyroid stimulating hormone receptor (TSHR) signaling pathway (AID 1259385; calls by dose curve; note: nearly all actives have a fitted effect of over 20% in size)
Chain of Thyrotropin receptor (Homo sapiens) (P16473 whole entry, looked up): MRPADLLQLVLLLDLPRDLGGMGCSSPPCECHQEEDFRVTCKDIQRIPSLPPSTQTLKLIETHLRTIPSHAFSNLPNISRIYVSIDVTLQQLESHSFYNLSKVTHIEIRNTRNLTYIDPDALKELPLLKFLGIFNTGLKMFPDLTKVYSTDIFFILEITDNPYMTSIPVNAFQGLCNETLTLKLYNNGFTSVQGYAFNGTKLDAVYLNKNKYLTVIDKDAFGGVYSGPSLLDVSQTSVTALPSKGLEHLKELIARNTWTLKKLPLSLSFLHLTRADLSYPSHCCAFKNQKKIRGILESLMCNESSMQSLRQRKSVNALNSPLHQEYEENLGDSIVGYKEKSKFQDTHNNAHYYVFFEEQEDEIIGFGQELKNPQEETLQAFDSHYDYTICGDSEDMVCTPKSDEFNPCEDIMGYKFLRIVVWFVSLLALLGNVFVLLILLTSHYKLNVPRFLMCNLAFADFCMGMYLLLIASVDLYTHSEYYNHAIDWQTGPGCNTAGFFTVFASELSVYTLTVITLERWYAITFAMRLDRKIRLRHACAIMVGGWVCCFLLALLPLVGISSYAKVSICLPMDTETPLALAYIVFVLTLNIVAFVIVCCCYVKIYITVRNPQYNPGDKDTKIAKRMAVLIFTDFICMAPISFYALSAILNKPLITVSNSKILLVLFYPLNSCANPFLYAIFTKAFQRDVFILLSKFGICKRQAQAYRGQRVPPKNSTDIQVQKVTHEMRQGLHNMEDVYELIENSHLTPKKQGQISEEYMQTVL
How it was run: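 TSHR-HEK293 cells (800/well) plated 18 h, then compounds with Ro20-1724 and TSH at 1.5 ng/mL final, 30 min at room temperature. cAMP quantified by HTRF (cAMP-d2/anti-cAMP-cryptate, 1 h); 15 concentrations in triplicate.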

[15] = qHTS assay to identify small molecule agonists of the sonic hedgehog signaling (Shh) pathway (AID 1259368; calls by dose curve; note: series mostly up to about 92 µM; nearly all actives have a fitted effect of over 15% in size)
How it was run: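 Following a 24 hr incubation with DMSO-dissolved compounds at 37 C, 5% CO2, Gli1-Luc NIH/3T3-derived cells received luciferase reagent for 30 min at room temperature prior to luminescence measurement.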

[16] = qHTS assay to identify small molecule antagonists of the estrogen receptor beta (ER-beta) signaling pathway - cell viability counter screen (AID 1259382); note: series mostly up to about 92 µM; nearly all actives have a fitted effect of over 55% in size
How it was run: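 CellTiter-Glo ATP luminescence measured after the LiveBLAzer read in the same wells; ER-beta-UAS-bla HEK293T cells, 16 hr compound treatment with 1nM 17-beta-estradiol agonist at 37C, 5% CO2.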

[17] = target: Estrogen receptor beta (Homo sapiens) (UniProt Q92731); experiment: qHTS assay to identify small molecule antagonists of the estrogen receptor beta (ER-beta) signaling pathway (AID 1259378; active = well fitted inhibition curve with a large enough effect in the signal ratio in the repeat runs, not every such curve was filed as active; the % refers to the signal ratio)
How it was run: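 ER-beta-UAS-bla HEK293T cells in 2% charcoal-stripped FBS medium treated with compound plus 1nM final 17-beta-estradiol for 16 hr at 37C. Beta-lactamase reporter read by FRET substrate fluorescence after 2 hours at room temperature.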

[18] = target: Androgen receptor (Homo sapiens) (UniProt P10275); experiment: qHTS assay to identify small molecule antagonists of the androgen receptor (AR) signaling pathway using the MDA cell line in the presence of 0.5 nM R1881 (AID 1259243); note: nearly all actives have a fitted effect of over 50% in size
Chain of Androgen receptor (Homo sapiens) (P10275 whole entry, looked up): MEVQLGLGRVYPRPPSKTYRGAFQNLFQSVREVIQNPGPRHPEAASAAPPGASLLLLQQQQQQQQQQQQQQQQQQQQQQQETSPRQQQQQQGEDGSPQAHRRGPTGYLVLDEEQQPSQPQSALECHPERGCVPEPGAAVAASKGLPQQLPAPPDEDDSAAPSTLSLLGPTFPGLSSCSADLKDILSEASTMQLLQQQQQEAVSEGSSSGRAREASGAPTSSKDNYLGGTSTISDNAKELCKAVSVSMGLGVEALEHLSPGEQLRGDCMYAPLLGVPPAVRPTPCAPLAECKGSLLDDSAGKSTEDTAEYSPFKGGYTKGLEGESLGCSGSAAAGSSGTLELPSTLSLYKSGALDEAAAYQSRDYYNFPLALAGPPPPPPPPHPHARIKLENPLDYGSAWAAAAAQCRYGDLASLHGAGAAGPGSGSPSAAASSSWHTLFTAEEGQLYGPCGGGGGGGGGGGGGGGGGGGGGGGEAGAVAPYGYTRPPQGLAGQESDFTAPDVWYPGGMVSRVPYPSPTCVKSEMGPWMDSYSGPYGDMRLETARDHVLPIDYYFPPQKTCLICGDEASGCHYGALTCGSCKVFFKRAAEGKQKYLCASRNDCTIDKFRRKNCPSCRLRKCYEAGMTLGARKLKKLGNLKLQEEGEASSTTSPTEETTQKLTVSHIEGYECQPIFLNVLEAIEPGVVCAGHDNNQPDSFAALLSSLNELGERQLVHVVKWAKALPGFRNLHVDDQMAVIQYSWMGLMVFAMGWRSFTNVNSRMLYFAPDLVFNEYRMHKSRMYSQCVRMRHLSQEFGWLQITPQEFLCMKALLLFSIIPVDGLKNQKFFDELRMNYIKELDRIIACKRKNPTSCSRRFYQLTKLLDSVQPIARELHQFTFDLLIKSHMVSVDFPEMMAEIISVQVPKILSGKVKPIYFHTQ
How it was run: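 Luminescence from an AR/GR-responsive MMTV-luciferase construct in MDA-kb2 breast carcinoma cells, read 30 min after ONE-Glo, following 16 hr co-treatment with compounds and 0.5 nM R1881.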

[19] = target: Androgen receptor (Homo sapiens) (UniProt P10275); experiment: qHTS assay to identify small molecule agonists of the androgen receptor (AR) signaling pathway in the presence of an antagonist (AID 1259381; calls by dose curve; note: nearly all actives have a fitted effect of over 15% in size)
How it was run: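 Plated MDA-kb2 cells (3,000/well) were pre-incubated 5hr, given nilutamide (3.0uM final) or buffer, then dosed with compounds in DMSO at 15 concentrations. Luciferase activity was quantified by luminescence after 16hr at 37C.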

[20] = qHTS assay to identify small molecule phospholipidosis (PLD) inducers (AID 1259344; active = well fitted curve in the direction sought with a large enough effect; an effect the other way counts as inactive or inconclusive)
How it was run: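 Read-out is LipidTOX Red fluorescence (ex 595/em 615) imaged in HepG2 cells after 24 h compound exposure at 37 C, with Hoechst nuclear counterstain (ex 352/em 461) allowing per-cell normalisation.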

Row | Structure (SMILES) | outcome [1] | outcome [2] | Potency [3] | Potency [4] | outcome [5] | Potency [6] | Potency [7] | Potency [8] | outcome [9] | Potency [10] | Potency [11] | Potency [12] | Potency [13] | Potency [14] | outcome [15] | Potency [16] | Potency [17] | Potency [18] | Potency [19] | outcome [20]
1 | C[N+](C)=CCl | inactive | inactive | inactive | inactive | inactive | inactive | inactive | inactive | inactive | inactive | inactive | inactive | inactive | inactive | – | – | – | – | – | –
2 | CC1=C(C(=O)Nc2ccccc2)S(=O)(=O)CCO1 | inactive | inactive | 48.5 µM (active) | inactive | inactive | – | 27.3 µM (active) | – | – | inactive | inactive | inactive | inactive | – | inactive | inactive | – | – | – | –
3 | CN1CCC(N(Cc2ccccc2)c2ccccc2)CC1 | inactive | inactive | inactive | inactive | inactive | – | inactive | 18.8 µM (active) | inactive | inactive | 13.3 µM (active) | – | inactive | inactive | – | – | – | – | – | –
4 | CC1CN1P(=O)(N1CC1C)N1CC1C (centres undefined) | inactive | inactive | inactive | inactive | inactive | inactive | inactive | inactive | inactive | inactive | inactive | inactive | – | – | – | inactive | inactive | – | – | –
5 | CCOP(=S)(Oc1cnc(C(C)(C)C)nc1)OC(C)C (centres undefined) | inactive | inactive | – | inactive | inactive | inactive | inactive | – | – | inactive | – | – | inactive | – | inactive | inactive | – | – | – | –
6 | COC(=O)COc1ccc(Cl)cc1Cl | inactive | inactive | – | inactive | inactive | inactive | inactive | – | – | inactive | – | – | inactive | inactive | – | inactive | – | – | – | –
7 | CC(C(O)c1ccccc1)N(C)C/C=C/c1ccccc1 (centres undefined) | inactive | – | inactive | inactive | inactive | inactive | inactive | inactive | – | inactive | – | inactive | inactive | – | – | inactive | inactive | inactive | inactive | –
8 | CN(C)CCc1ccc(O)cc1 | inactive | inactive | – | inactive | inactive | inactive | inactive | inactive | – | inactive | inactive | – | inactive | inactive | inactive | inactive | – | – | – | inactive
9 | C[C@]12CC[C@H]3[C@@H](CC=C4C[C@@H](O)CC[C@@]43C)[C@@H]1CC[C@@H]2O | inactive | inactive | – | inactive | inactive | inactive | inactive | inactive | – | inactive | – | – | – | – | – | inactive | inactive | – | – | inactive
10 | N#CC(O)c1ccccc1 (centres undefined) | inactive | inactive | – | inactive | inactive | inactive | inactive | inactive | inactive | inactive | – | – | inactive | inactive | inactive | inactive | inactive | – | – | –
11 | CN1CCC(O)(c2ccc(F)cc2)C(C(=O)c2ccc(F)cc2)C1 (centres undefined) | inactive | inactive | – | inactive | inactive | inactive | inactive | – | inactive | inactive | inactive | – | inactive | inactive | inactive | inactive | inactive | – | – | inactive
12 | CN1CCN(C(=O)O[C@H]2c3nccnc3C(=O)N2c2ccc(Cl)cn2)CC1 | inactive | inactive | – | inactive | inactive | inactive | inactive | inactive | inactive | inactive | inactive | – | inactive | – | – | inactive | inactive | – | – | inactive
